Sampled rows, rich in hits. Any-hit rate of the full collection: about 5.7%.
GLP1R cytotox = cytotoxicity in counter-screen for GLP-1R inverse agonists; HEK293 cAMP-luciferase reporter cells, luminescence, 24 h; Potency, µM (titrated, usually from 38.3 µM), for the others: at the highest dose activity change, negative = inhibition, hits mostly inhibitors; 0.13% of 410,000 active; AID 624418;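 also: loss of luciferase light is scored as toxicity; potency is read from the fitted curve at half-maximal effect; % is scaled to controls: 0 for no effect and ±100 for the full control effect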
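A 23 nL compound transfer followed 12 hours of cell culture at 37 deg C; exposure then lasted 24 hr. Luciferase assay detection reagent was dispensed and plates read for luminescence after a 12 min room-temperature wait.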
GLP-1R agonist = GLP-1 receptor (human) agonism. P43220. HEK293 GLP-1R CRE-luciferase, luminescence, 4-6 h; cells express a hypersensitive GLP-1R form. Potency, µM (doses to about 45.6 µM), for the others: top-dose activation, usual class: activators. 0.007% of 380,000 active; also: potency is read from the fitted curve at half-maximal effect; % of control where 0% means no effect
Target sequence (P43220 whole entry, looked up): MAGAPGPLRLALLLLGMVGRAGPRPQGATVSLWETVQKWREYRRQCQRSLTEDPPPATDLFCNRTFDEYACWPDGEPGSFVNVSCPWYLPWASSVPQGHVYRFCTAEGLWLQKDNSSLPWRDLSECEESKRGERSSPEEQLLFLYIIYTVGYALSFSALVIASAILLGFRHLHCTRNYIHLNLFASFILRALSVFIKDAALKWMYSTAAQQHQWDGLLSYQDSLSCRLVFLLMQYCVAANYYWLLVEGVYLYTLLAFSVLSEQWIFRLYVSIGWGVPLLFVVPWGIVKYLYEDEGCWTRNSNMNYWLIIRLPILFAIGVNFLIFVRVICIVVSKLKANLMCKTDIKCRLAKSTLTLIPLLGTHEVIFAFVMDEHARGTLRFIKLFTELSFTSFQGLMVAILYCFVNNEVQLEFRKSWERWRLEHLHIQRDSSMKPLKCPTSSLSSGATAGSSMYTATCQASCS
ClpP mod = qHTS Assay for Activators of ClpP. Potency, µM (top dose mostly 57.5 µM), inactives show at the highest dose activity change, negative = active. AID 651965, 2013. purified B. subtilis ClpP, FRET peptide cleavage, 20 min. ATP-dependent Clp protease proteolytic subunit (Bacillus subtilis (strain 168)), P80244. 1.9% of 340,000 active; active = well fitted falling curve with a large enough effect; inconclusive = small, poorly fitted or top-dose-only effect; inactive = no such curve, though single readings can be large or run the other way; also: potency is read from the fitted curve at half-maximal effect; the source files actives as falling curves though it sought activators and does not explain the sign; nearly all actives have a fitted effect of over 65% in size
Target sequence (P80244 whole entry, looked up): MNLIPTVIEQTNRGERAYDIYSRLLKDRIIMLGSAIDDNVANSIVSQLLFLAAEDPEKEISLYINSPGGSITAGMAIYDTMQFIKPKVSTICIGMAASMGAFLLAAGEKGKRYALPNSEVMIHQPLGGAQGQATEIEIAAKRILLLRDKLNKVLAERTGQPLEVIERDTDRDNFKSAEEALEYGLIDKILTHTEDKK
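Purified B. subtilis ClpP, 10 microg/mL final in Tris/HCl pH8 with KCl, BSA, glycerol and Tween-20, cleaved an Abz/nitrotyrosine-quenched decapeptide. Fluorescence (ex 320, em 430) was read at 0 and 20 min at room temperature. Delta was normalized to 5.8 microM ADEP and DMSO/no-enzyme controls.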
GLP1R inv ag = GLP-1 receptor (human) inverse agonism. HEK293 GLP-1R CRE-luciferase, luminescence, 24 h; GLP-1R form is constitutively active. AID 624417. Potency, µM (doses to about 38.3 µM), for inactives: top-dose activity change, negative = inhibition, actives largely listed as inhibitors. 1.6% of 410,000 active; also: potency is read from the fitted curve at half-maximal effect; % is scaled to controls: 0 for no effect and ±100 for the full control effect; nearly all actives have a fitted effect of over 55% in size
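Constitutively active GLP-1R drives a cAMP-responsive luciferase in stably transfected HEK293 cells; test compounds are added after overnight (12 h) attachment and left 24 hr, and signal loss in luminescence marks inhibition.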
DRD3 agonist = activates the human D3 dopamine receptor; 0.58% of 410,000 active; max activation, %; AID 652048; P35462; D3R DiscoveRx beta-arrestin cells, luminescence, 90 min; in the data active = max activation above about 30%; also: 0% is about no effect
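Cells at 1500/well, incubated overnight, then treated with pinned compounds (dopamine as control) for 90 min at 37 degrees C. DiscoveRx reagent added for 30 - 60 minutes at room temperature; luminescence read.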
D3 antag = antagonists of human D3 dopamine receptor | 2.5% of 360,000 active | D3R cells, DiscoveRx beta-arrestin luminescence, antagonist mode; stronger effect = lower value | max response, negative = inhibition, % | P35462; in the data active = max response below about -50%; inconclusive = no clear call, values can overlap the other calls; also: % is scaled to controls: 0 for no effect and ±100 for the full control effect
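Cells expressing the human receptor were seeded at 1500 cells/well, incubated overnight at 37 degrees C in 5% CO2, then exposed to library compounds with dopamine controls for 90 minutes at 37 degrees C before luminescent detection.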
An asterisk follows results filed as active; ? = inconclusive; . = not tested or not shown. Unless noted, calls follow the shape of the dose curve; as a rule, active = well fitted curve in the direction sought with a large enough effect; inconclusive = small, poorly fitted or top-dose-only effect, or another doubt; inactive = no such curve, though single readings can be large; an effect the other way counts as inactive or inconclusive.

SMILES	GLP1R cytotox	GLP-1R agonist	ClpP mod	GLP1R inv ag	DRD3 agonist	D3 antag
CCC(C)c1ccccc1OCCCN(C)Cc1ccccc1 (stereo not drawn)	12.3%	-16.1%	-2.7%	?	-16.3	-60.4*
CC(C)(C)c1ccc(C2=NC(C)(C)N(CC(=O)Nc3ccc(F)c(F)c3)C2=O)cc1	0.8%	.	0.7%	11.2µM*	3.1	.
COc1cc(NCCCC(C)N)c2ncccc2c1 (stereo not drawn)	?	-32.3%	-3.4%	?	-10.2	-54.1*
COc1cc(CNc2ncnc3c2ncn3[C@H]2CN(Cc3ccc(Cl)cc3)C[C@@H](CO)O2)cc(OC)c1OC	0.9%	-0.3%	-3.8%	7.5%	3.8	6.7
O=c1oc(-c2ccco2)nc2c1cnn2-c1ccccc1	0.1%	-25.6%	?	8.8%	6.4	-23.5
COc1cccc(NC(=O)c2c(-c3ccc(C)cc3)nnc3ccccc23)c1	-0.9%	.	0.0%	20.3%	2.4	.
Cc1ccc(Cc2c(-c3ccc(C)cc3)nc3cc(C)ccn23)cc1	?	-3.5%	4.3%	?	2.0	-8.0
Clc1ccc(-c2nnc3ccccn23)cc1	-0.6%	-2.0%	28.2µM*	0.0%	4.5	19.5
CCCCNc1c(-c2ccc(OC)c(SC3CCCCC3)c2)nc2cnccn12	174.9%	-10.7%	-26.1%	?	44.8*	259.0
Cc1cc(Br)ccc1OCCCCNC(C)(C)C	-8.8%	0.9%	0.6%	?	1.4	-65.7*
NC(=O)c1ccc(NC(=O)COC(=O)/C=C/c2cn(-c3ccccc3)nc2-c2cccnc2)cc1	20.6%	13.0%	28.2µM*	11.4%	-1.5	0.0
CCN(CC)CCN(C(=O)c1ccc(C(=O)c2ccccc2)cc1)c1nc2cc3c(cc2s1)OCO3	12.4%	-0.1%	0.7%	?	-15.7	-6.3
O=C(c1nc2ccccn2c1CN1CCCC(O)C1)N1CCN(C2CCCCC2)CC1 (stereo not drawn)	2.8%	14.2%	-18.6%	13.8%	-2.8	-2.7
O=C(Nc1ccc2c(c1)OCCO2)c1cc2sccc2n1Cc1ccc(F)cc1	-8.0%	-10.6%	?	5.62µM*	2.1	44.1
Cc1ccc(Cl)cc1NC(=O)C1CCN(c2nnc(C)c3c(C)n(-c4ccccc4)nc23)CC1	1.6%	.	-13.8%	8.0%	3.2	.
COCCCNC(=O)c1cc2c(-c3ccc(Cl)cc3)nn(C)c2s1	0.8%	6.7%	4.5%	12.2%	3.6	36.3
COc1ccc(N2CCN(Cc3nnc(-c4cccc(Br)c4)o3)CC2)cc1	9.9%	.	-0.6%	15.8%	5.9	.
Cc1ccc2[nH]c(CN3CCN(C)C(CCO)C3)c(C)c2c1 (stereo not drawn)	-8.5%	-2.8%	-11.8%	?	-1.1	0.3
COc1cc(NC(=O)CSc2ncc(S(=O)(=O)c3ccc(Br)cc3)c(=O)[nH]2)cc(OC)c1	-5.7%	-4.4%	-0.2%	-0.1%	-4.7	.
Cc1cc(C)cc(NC(=O)Nc2ccc(-n3ccc(C(F)(F)F)n3)cc2)c1	?	0.3%	.	2.24µM*	13.7	6.0
O=C(NCCN1CCN(C(=O)c2cccs2)CC1)c1cccs1	0.3%	-1.4%	2.6%	8.2%	-34.5	-74.3*
CC(C(=O)Nc1ccccc1-c1ccccc1)N1CCCCC1 (stereo not drawn)	3.9%	0.4%	-1.3%	10µM*	-7.2	-4.6
CC(C)c1ccc(C2Sc3ccccc3NC3=C2C(=O)c2ccccc23)cc1 (stereo not drawn)	-21.7%	.	-0.6%	8.91µM*	-17.1	.
CC[C@@H]1C(c2ccc(F)cc2)=NN(c2ccc(Br)cc2)[C@H]1C(=O)N1CCOC1=O	7.1%	4.3%	3.6%	10µM*	13.8	13.7
COc1ccc(NC(=O)c2c(NC(=O)CNCc3ccco3)sc3c2CCC3)c(OC)c1	-0.7%	4.8%	?	36.8%	3.9	-2.3
SMILES	GLP1R cytotox	GLP-1R agonist	ClpP mod	GLP1R inv ag	DRD3 agonist	D3 antag
CN1CCN(CCC(=O)N2c3ccccc3Sc3ccc(C(F)(F)F)cc32)CC1	-26.8%	1.8%	0.7%	?	-24.2	-52.9*
COc1ccc2c(c1)c(=O)oc1cc(OCC(=O)N3CCc4ccccc4C3)ccc12	29.9%	0.2%	4.47µM*	-8.7%	6.3	-14.0
Cc1nn2c(=O)cc(COC(=O)c3cccs3)nc2s1	2.6%	.	-5.5%	2.3%	5.2	.
COc1cc(C(=O)NC(=S)Nc2ccccc2N2CCCC2)cc(OC)c1OC	?	-2.7%	-3.5%	-25.2%	1.5	10.3
CCN(C(=O)CSc1nc2ccccc2n1Cc1cc(C)ccc1C)c1ccccc1	5.5%	.	0.1%	4.0%	-10.9	.
CCc1ccc(C2c3c(oc4ccc(C)cc4c3=O)C(=O)N2c2nc(C)c(C)s2)cc1 (stereo not drawn)	0.3%	.	0.6%	-1.1%	-4.6	.
CCN(CC)CCSc1nc2ccccc2n1Cc1ccccc1	-9.1%	-3.1%	0.1%	?	-17.4	-54.0*
c1ccc(-c2ccccn2)nc1	3.6%	-0.2%	1.8%	4.5%	13.3	-11.7
CCN1CCN(C(=O)c2ccc(CSc3ccc(C)cc3)cc2)CC1	11.1%	0.3%	-1.9%	?	-30.3	-52.5*
CN1CCN(C(=S)NC(=O)c2ccc(Cl)cc2)CC1	?	1.4%	.	?	-7.9	6.4
CCCc1cc(-c2n[nH]c(C)c2-c2ccc(C(=O)OCC)o2)c(O)cc1O	?	5.2%	-15.0%	?	35.4*	-26.6
O=C(C[n+]1cccc2cccc(O)c21)c1ccc2ccccc2c1	.	.	-0.5%	.	.	.
CCc1ccc2oc(-c3cc(NC(=O)c4cc(OC)c(OC)c(OC)c4)ccc3O)nc2c1	4.5%	.	0.7%	3.5%	7.3	.
COc1cccc(C(=O)Nc2ccccc2N2CCCC2)c1	3.6%	1.0%	-1.1%	2.2%	-1.7	-14.7
Cc1ccccc1NC(=O)Cc1nc(COC(=O)c2ccc(S(C)(=O)=O)c([N+](=O)[O-])c2)cs1	?	-20.9%	-3.2%	?	-5.3	-72.8*
CC(C)(C)OC(=O)NCCCC[C@@H](C(=O)N1CCN(C(=O)OC(C)(C)C)CC1)n1cc(CCC(=O)O)nn1	-14.0%	-5.5%	2.3%	6.9%	38.3*	12.5
O=C1c2cccnc2-c2ncccc21	-6.2%	-11.3%	0.0%	-7.4%	1.2	1.2
O=C(Nc1cccc2ccccc12)N1CCN(c2ccccc2)CC1	18.7%	-7.8%	-7.1%	0.2%	-4.8	-8.6
COc1ccc(NC(=O)c2cc(-c3cc(F)ccc3OC)n[nH]2)c(C)c1	-6.3%	6.9%	-5.5%	-29.0%	-8.4	-51.2*

Source: PubChem BioAssay (National Center for Advancing Translational Sciences (NCATS))
